We go through 40 compounds from PubChem BioAssay (EPA / NIEHS).

By AC50 is commonly meant the concentration at which the activity in the assay is half-maximal.

Activity calls are given as the source filed them. How the source made its calls: active means hit-call score of the fitted dose curve at least 0.9, where 1 is the maximum; inactive means score below 0.9.

Read-out in this experiment: Monokine induced gamma interferon (MIG), CXCL9 (gene 4283)
As to the kind of experiment: BSK_hDFCGF_MIG: BioMAP Diversity Plus: hDFCGF Assay for Monokine induced gamma interferon (MIG) Biomarker Activity (AID 2283063). As to conditions: primary human foreskin fibroblasts; actives raise or lower the signal. On the procedure:
BSK_hDFCGF is a cell-based, multiplexed-readout assay that uses foreskin fibroblast, a human skin primary cell, with measurements taken at 24 hours after chemical dosing in a 96-well plate.BSK_hDFCGF_MIG is an assay component measured in the BSK_hDFCGF assay. It measures MIG antibody related to regulation of gene expression using ELISA technology.Data from the assay component BSK_hDFCGF_MIG was analyzed into 1 assay endpoint. This assay endpoint, BSK_hDFCGF_MIG, was analyzed with bidirectional fitting relative to DMSO as the negative control and baseline of activity. Using a type of binding reporter, gain or loss-of-signal activity can be used to understand changes in the signaling as they relate to the gene CXCL9. Furthermore, this assay endpoint can be referred to as a primary readout, because this assay has produced multiple assay endpoints where this one serves a signaling function. To generalize the intended target to other relatable targets, this assay endpoint is annotated to the cytokine intended target family, where the subfamily is chemotactic factor.
The levels of cell surface (or secreted, indicated by the prefix "s") biomarker endpoints were measured by ELISA. Overt cytotoxicity to cells in confluent adherent cultures (all systems other than the BT system) was assessed by measuring total protein levels using sulforhodamine B (SRB) staining in parallel cultures at the time of biomarker measurements, indicated as SRB endpoints. For proliferation assays for adherent cell types, individual cell types are cultured at sub-confluence and relative cell numbers quantified by SRB staining at time points optimized for each system (48 h: 3C and CASM3C systems; 72 h: BT and HDF3CGF systems; 96 h: SAg system). SRB was performed by staining cells with 0.1% SRB after fixation with 10% TCA and reading wells at 560 nm.Viability and proliferation of PBMC (T cells) was quantified by Alamar Blue reduction for the SAg and BT systems. For PBMC viability (referred to as PBMC Cytotoxicity within the assay endpoint names), cells were plated (75,000/well in a 96-well plate) and then chemical samples added for 1 h before addition of activators, SEB and TSST-1 (20 ng/mL final concentration each). Cells were incubated for 90 h. Then, Alamar Blue (20 uL/well) (Invitrogen, Cat DAL1100) was added for 6 h, and the plates were read with a fluorescence microplate reader at 546/580 nm (excitation/emission). For PBMC proliferation, cells were plated and activated as above but incubated for only 16 h prior to addition of Alamar Blue. Plates were read after 6 h.
With `CCOC(=O)C(C)Oc1ccc(Oc2cnc3cc(Cl)ccc3n2)cc1` (stereo not given), the result was inactive. As to `CCOC(=O)[C@H](C)Oc1ccc(Oc2nc3ccc(Cl)cc3o2)cc1`, the outcome was inactive.

Take `CCOC(=O)COc1cc(-n2ncc(C(F)(F)F)c(C)c2=O)c(F)cc1Cl`: the outcome was inactive. Turning to `S=C([S-])NCCNC(=S)[S-].[Mn+2]`, the AC50 is 32.4 µM (active). Take `C[C@]12CC[C@@H]3c4ccc(O)cc4C[C@@H](CCCCCCCCCS(=O)CCCC(F)(F)C(F)(F)F)[C@H]3[C@@H]1CC[C@@H]2O` (stereo not given in full): the outcome was inactive. In the case of `COC(=O)c1cccc(C)c1S(=O)(=O)NC(=O)Nc1nc(OCC(F)(F)F)nc(N(C)C)n1`, the outcome was inactive.

For `S=C(S)NCCNC(=S)S.[Mn+2].[S-]C([S-])=NCCN=C([S-])[S-].[Zn+2]`, the outcome was inactive. Turning to `C#C[C@]1(O)CC[C@H]2[C@@H]3CCC4=CC(=O)CC[C@@H]4[C@H]3CC[C@@]21CC`, the outcome was inactive. On to `C#CCOC(=O)[C@@H](C)Oc1ccc(Oc2ncc(Cl)cc2F)cc1`, for which the result was inactive. With `CCOC(=O)NCCOc1ccc(Oc2ccccc2)cc1`, the outcome was inactive. Regarding `CN(C)C(=O)Nc1ccc(Cl)c(Cl)c1`, the result was inactive. `COC(=O)c1ccc(CNS(C)(=O)=O)cc1S(=O)(=O)NC(=O)Nc1nc(OC)cc(OC)n1`: the outcome was inactive.

For `CC(=O)[C@H]1CC[C@H]2[C@@H]3CCC4=CC(=O)CC[C@]4(C)[C@H]3CC[C@]12C`, the outcome was inactive. Take `CCCN(CCC)c1c([N+](=O)[O-])cc(C(F)(F)F)c(N)c1[N+](=O)[O-]`: the AC50 is 35.9 µM (active).

As for `C=CCOC(Cn1ccnc1)c1ccc(Cl)cc1Cl` (stereo not given), the outcome was inactive. On to `CC(C)(C)[C@@H](O)[C@@H](Cc1ccc(Cl)cc1)n1cncn1`, for which the outcome was inactive.

With `N[C@@H](Cc1cc(I)c(Oc2ccc(O)c(I)c2)c(I)c1)C(=O)O`, the outcome was inactive. On the same count and under the same terms, the entry for `CC1(C)C(C=C(Cl)Cl)C1C(=O)OCc1cccc(Oc2ccccc2)c1` (stereo not given) is “inactive”. Regarding `O=C(c1ccccc1)C1CCCCC1`, the outcome was inactive. On the same count and under the same terms, as for `c1ccc(Nc2ccccc2)cc1`, the entry is “inactive”. For the compound `CCCOC(=O)c1ccc(C(=O)OCCC)nc1`, the result was inactive.

For the compound `CCC(O)=C1C(=O)CC(C(=O)O)CC1=O` (stereo not given), the result was inactive. `CCC(C)OC(=O)N1CCCCC1CCO` (stereo not given): the result was inactive. Same read-out and setting: the entry for `COC(=O)CSc1cc(N=c2sc(=O)n3n2CCCC3)c(F)cc1Cl` is “inactive”. Consider `O=C(Nc1ccc([N+](=O)[O-])cc1Cl)c1cc(Cl)ccc1O`, for which the AC50 was 0.148 µM (active).

Take `COc1nc(C)nc(NC(=O)NS(=O)(=O)c2ccccc2OCCCl)n1`: the outcome was inactive. As for `CCOC(=O)C(C)Oc1ccc(Oc2nc3ccc(Cl)cc3o2)cc1` (stereo not given), the outcome was inactive.

In the case of `CCCCOC(=O)[C@@H](C)Oc1ccc(Oc2ccc(C(F)(F)F)cn2)cc1`, the result was inactive. With `O=C(O)C1(C(=O)Nc2ccc(Cl)cc2Cl)CC1`, the result was inactive.

Turning to `CCN(Cc1c(F)cccc1Cl)c1c([N+](=O)[O-])cc(C(F)(F)F)cc1[N+](=O)[O-]`, the AC50 was 20 µM (active). Consider `CCNc1nc(N)nc(Cl)n1`, for which the result was inactive. With `CCCCOCCOCCOCc1cc2c(cc1CCC)OCO2`, the outcome was inactive. `Cc1nn(C)c(Oc2ccccc2)c1C=NOCc1ccc(C(=O)OC(C)(C)C)cc1`: the outcome was inactive. With `CCCOC(=O)NCCCN(C)C`, the result was inactive.

Turning to `COc1c(Cl)ccc(Cl)c1C(=O)O`, the outcome was inactive. As to `COC(=O)c1ccc(I)cc1S(=O)(=O)NC(=O)Nc1nc(C)nc(OC)n1`, the result was inactive. For `O=C(O)c1ccccc1`, the result was inactive.

Regarding `COC(=O)c1ccccc1S(=O)(=O)NC(=O)Nc1nc(OC(F)F)cc(OC(F)F)n1`, the result was inactive. Still for that read-out and setting: as for `c1ccc2[nH]c(-c3cscn3)nc2c1`, the entry is “inactive”. With `CC(C)CCCCCCc1ccc(O)cc1`, the AC50 is 8.13 µM (active).
